Source: PubChem BioAssay AID624330 (Southern Research Specialized Biocontainment Screening …, 2012)
Values joined by “and” are separate entries in the source; they are usually repeats but may differ in a detail not shown here. Equal entries are not always repeated. About 2,100 (0.62%) of roughly 340,000 compounds were called active.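 Rule for the calls: active = first-screen hits whose inhibition reached a set limit at any dose in the follow-up dose series; inconclusive = inhibition above the set first-screen limit but never retested; inactive = the rest.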 A selection follows. Potency and affinity values are given separately.

target: Rac GTPase-activating protein 1 (Homo sapiens) (UniProt Q9H0H5); assay: blockers of MgcRacGAP-driven Rac1 GTP hydrolysis – biochemical, ADP Hunter fluorescence, primary and confirmatory, confirmation (AID 624330); settings: MgcRacGAP-stimulated Rac1 GTP hydrolysis, at 30 µM, stronger effect = higher value, GST-tagged Rac1 F28L mutant substrate;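 note: fluorescence reports GDP produced by GAP-driven GTP hydrolysis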
Sequence (Q9H0H5 whole entry, looked up): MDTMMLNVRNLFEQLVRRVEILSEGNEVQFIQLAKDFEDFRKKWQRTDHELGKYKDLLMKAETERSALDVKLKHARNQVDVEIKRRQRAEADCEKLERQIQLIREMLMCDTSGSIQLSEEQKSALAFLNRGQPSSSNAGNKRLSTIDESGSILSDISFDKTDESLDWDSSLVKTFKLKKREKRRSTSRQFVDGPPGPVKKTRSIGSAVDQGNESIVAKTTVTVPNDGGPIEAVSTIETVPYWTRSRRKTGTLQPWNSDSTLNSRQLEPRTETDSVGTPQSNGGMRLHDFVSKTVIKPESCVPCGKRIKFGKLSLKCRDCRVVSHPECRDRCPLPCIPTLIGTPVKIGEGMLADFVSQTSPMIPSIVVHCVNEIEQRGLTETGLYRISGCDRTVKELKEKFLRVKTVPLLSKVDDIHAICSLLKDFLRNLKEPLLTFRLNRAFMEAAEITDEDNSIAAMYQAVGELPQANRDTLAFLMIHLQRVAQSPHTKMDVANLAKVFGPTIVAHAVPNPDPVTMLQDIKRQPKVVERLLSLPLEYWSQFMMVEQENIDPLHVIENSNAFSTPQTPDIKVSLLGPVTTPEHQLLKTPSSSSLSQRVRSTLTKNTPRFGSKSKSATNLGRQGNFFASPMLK

inhibition, inactive:
O=C(NCc1ccco1)C1CC(c2cc(C(F)(F)F)cc(C(F)(F)F)c2)=NO1 (centres undefined) 6.53%
COc1cc2c(cc1NC(=O)CN(C)Cc1nc3ccccc3c(=O)[nH]1)oc1ccccc12 5.31%
O=C(Nc1ccc(Cl)cc1Cl)NC1CCN(S(=O)(=O)c2ccc(F)cc2)CC1 9.28%
Cc1ccc(-c2ccc(/C=N/NC(=O)Cc3nnc(N)s3)o2)cc1Cl 7.23%
COc1ccc(S(=O)(=O)N2CCOCC2)cc1NC(=O)c1cc(C)oc1C 6.98%
O=C(Cn1sc2ccccc2c1=O)Nc1ccc(Br)cc1 31.7%
O=C(Cn1nc(-c2ccccc2)c2ccccc2c1=O)Nc1ccc(F)cc1 5.93%
O=C(Cn1sc2ccccc2c1=O)Nc1ccc(Cl)cc1 31.2%
CCn1c(=O)n(CC(=O)Nc2ccc(F)cc2)c(=O)c2ccccc21 12.4%
O=c1c(-c2ccc(Br)cc2)[n+]([O-])c2ccccc2n1OCc1ccccc1 -0.43%
CSc1ccc(Cn2nnc(C(=O)Nc3ccc(C)c(C)c3)c2N)cc1 8.18%
Cn1c(SCC(=O)Nc2cccc(F)c2)nnc1-c1cc2ccccc2o1 7.89%
Nc1ccc(NC(=O)c2cccs2)cc1 24%
CC1=C(C(=O)NCCc2ccc(C)cc2)C2(CCC(C)CC2)OC1=O (centres undefined) 7.59%
O=C(Nc1ccccc1Cl)c1ccccc1 6.83%
O=C(NC1=C(Nc2ccc(Cl)cc2)C(=O)c2ccccc2C1=O)c1ccccc1 6.16%
C/C(=N\NC(=O)C(O)c1ccccc1)c1cccnc1 (centres undefined) 2.12%
COc1ccc(C(=O)N/N=C/c2sc(N3CCOCC3)nc2-c2ccccc2)cc1OC 7.1%
O=C(N/N=C/c1ccc(N2CCOCC2)s1)c1ccccc1Cl 25.1%
O=C(N/N=C/c1ccc(N2CCOCC2)s1)c1ccc(NS(=O)(=O)c2cccs2)cc1 18.4%
COc1ccc(C(=O)N/N=C/c2ccc(N3CCOCC3)o2)cc1OC 14.2%
O=C(NN=Cc1ccc(N2CCOCC2)s1)c1ccc([N+](=O)[O-])cc1 9.59%
Nc1ccc(C(=O)N/N=C/c2sc(N3CCOCC3)nc2-c2ccccc2)cc1 12%
CCCNC(=O)CSC1=N/C(=C/c2ccc(F)cc2)C(=O)N1CC -5.26%
CCC(=O)NC(=S)Nc1ccc(S(=O)(=O)NC(C)C)cc1 -11.4%
O=C(COC(=O)C1CCC1)Nc1cccc(Cl)c1 2.49%
O=C(NC1CCCCC1)C(c1ccncc1)N(C(=O)c1csnn1)c1ccc(F)cc1 (centres undefined) 0.4%
CC1=CCC2C(=O)N(c3ccccc3OC(=O)c3ccccc3F)C(=O)C2C1 (centres undefined) 2.92%
C=CCC1CCC/C(=N\NS(=O)(=O)c2ccc(C)cc2)C1 (centres undefined) -4.06%
Nc1ccn(CCCN2CCN(C(=O)C3CC3)CC2)c(=O)n1 15.1%
COc1cc(C2c3[nH]c4ccccc4c3C[C@H]3C(=O)N(CCO)CC(=O)N23)cc(OC)c1OC (some centres undefined) 8.37%
Cc1c(C(=O)N2CCN(S(=O)(=O)c3ccccc3)CC2)oc2ccccc12 3.82%
O=C(Nc1ccccc1)N1CCc2scc[n+]2-c2ccccc21 16.9%
O=C(NCc1nnc(SCC(=O)N2CCOCC2)o1)c1c(F)cccc1F 7.33%
O=C(NNc1c(Cl)cccc1Cl)c1sccc1Cl 6.69%
COc1ccc(Nc2cccc3ccccc23)cc1 31.6%
COc1ccc(NC(C)=O)c(C)c1 -3.51%
COc1ccc(C(=O)Nc2ccc3ccccc3c2)cc1 3.97%
COc1ccc(Nc2cccccc2=O)cc1 7.45%
O=C(Nc1ccc(S(=O)(=O)Nc2ncccn2)cc1)c1ccccc1 2.75%
CCc1cccc(CC)c1NC(=O)CN1CCN(c2ccccc2)CC1 20.5%
COc1ccccc1NS(=O)(=O)c1ccc(C)c(C(=O)N2CCCC2)c1 -1.95%
COc1ccc(OC)c(CN2CCN(C(=O)c3cc(S(=O)(=O)Nc4ccccc4OC)ccc3C)CC2)c1 -2.48%
COc1cc(C(O)P(=O)(OCCC(C)C)c2ccc(N(C)C)cc2)cc(OC)c1OC (centres undefined) -1.91%
CN(C)/C=N/c1ncc(C(=O)c2ccccc2)s1 7.32%
CN(C)/C=N/c1ncc(C(=O)c2ccc(Cl)cc2)s1 3.44%
COc1ccc(CC(=O)NNC(=O)c2cc(Cl)ccc2OC)cc1 -0.57%
CC(Oc1ccccc1)C(=O)NC1C(=O)N2C1SC(C)(C)C2C(=O)O (centres undefined) 6.29%
Cc1nnc(Nc2ccccc2F)s1 8%
COc1ccccc1Nc1ccc(Nc2ccccc2OC)nn1 -7.41%
COc1ccccc1Nc1nc(C)cs1 0.84% and 0.19%
Cc1nc(CSc2nnc(Nc3cccc(C)c3C)s2)cs1 4.77%
Cc1ccc(Nc2nc3ccccc3o2)cc1F 1.08%
O=C1c2ccccc2C(=O)N1CSc1nnc(Nc2ccccc2F)s1 5.49%
Cc1nnc(Nc2ccc(Cl)cc2)s1 -3.99%
Cc1cccc(Nc2nc3ccccc3s2)c1C 0.63%
Cc1cc(C)n(C(=O)c2c([N+](=O)[O-])cnn2C)n1 -7.87%
O=C(Cc1ccc(F)cc1)Nc1cccc2cccnc12 5.65%
Cc1ccc(Sc2cnccc2C#N)cc1 -14.2%
COC(=O)c1cc(C(=O)OCC(=O)N(C)C2CCS(=O)(=O)C2)cc([N+](=O)[O-])c1 (centres undefined) -3.52%
CC1Sc2ccc(S(=O)(=O)N3CCC(C(=O)NCCc4ccccc4)CC3)cc2NC1=O (centres undefined) 6.85%
COc1cc(C2NC(=O)NC(c3ccccc3)=C2C(C)=O)c(Br)c(Br)c1O (centres undefined) 25.1%
CCOC(=O)c1cc(NC(=O)C2C3C=CC(O3)C2C(=O)O)cc(C(=O)OCC)c1 (centres undefined) 6.71%
CN1CCN(S(=O)(=O)c2ccc(Oc3cccc(C(F)(F)F)c3)nc2)CC1 9.66%
O=c1c(Br)c(N2CCCCC2)cnn1-c1ccccc1 3.03%
CCc1cc(=O)oc2cc(OCC(=O)NCCN3CCOCC3)c(Cl)cc12 0.13%
CCOc1ccc(Nc2nc3ccccc3c(=O)s2)cc1 4.2%
Cc1ccc(Nc2nc3c(s2)CCC3)c(C)c1 9.23%
Clc1ccccc1Nc1nnc(-c2ccncc2)s1 12.4%
Cc1c(Cl)cccc1Nc1ccccc1C(=O)O 3.44%
O=C(c1ccccc1)c1cnc(Nc2ccccc2Cl)s1 8.39%
CCOC(=O)c1sc(Nc2ccc(OCC)cc2)nc1C -3.93%
Cc1cc(=O)[nH]c(Nc2cccc(Cl)c2C)n1 3.14%
Cc1ccc(Nc2nc3ccccc3s2)c(C)c1 7.17%
N#CC1(Nc2ccc(S(N)(=O)=O)cc2)CCCC1 2.96%
Cc1ccc2c(C(=O)CN3CCCCC3)c(C)[nH]c2c1 3.73%
COC(=O)c1cc(C(=O)Nc2nnc(C3CC3)s2)cc([N+](=O)[O-])c1 11.3%
O=C(CSc1ccc(Br)cc1)NCC1(N2CCCCC2)CCCCC1 5.48%
CCC1(CC)NC(=O)N(CC(=O)OC(C)C(=O)Nc2ccccc2OC)C1=O (centres undefined) 1.87%
COc1ccc(N2CCN(C(=S)Nc3cccc(C)c3)CC2)cc1 14.2%
CCOc1ccc(NC(=O)NCC2CCN(c3ccc(OC)cc3)C2)cc1 (centres undefined) 5.23%
CCc1cccc(C)c1NC(=S)NCC1CCN(c2ccc(OC)cc2)C1 (centres undefined) 26.6%
COc1ccc(N2CCC(CNC(=O)Nc3ccc(Cl)cc3)C2)cc1 (centres undefined) 23.3%
COc1ccc(C(=O)N2CCC(CCC(=O)Nc3cccc(C)c3)CC2)cc1 5.31%
CCc1ccc(NC(=O)NCC2CCN(c3ccc(OC)cc3)C2)cc1 (centres undefined) 10.4%
COc1ccc(N2CCC(CNC(=S)Nc3c(C)cc(C)cc3C)C2)cc1 (centres undefined) 23.7%
COc1ccc(N2CCC(CNC(=O)Nc3ccc(C)c(C)c3)C2)cc1 (centres undefined) 36.2%
COCC(C)n1c(C)cc(C(=O)CN2c3cccc4cccc(c34)S2(=O)=O)c1C (centres undefined) 6.1%
O=C(CN(Cc1ccc(Br)cc1)S(=O)(=O)c1ccccc1)NCc1ccccn1 11.6%
C/C(=N\NC(=O)CSc1nc2ccccc2s1)c1cccnc1 2.25%
COc1cc(OC)c(NC(=O)CCNS(=O)(=O)c2ccc3c(c2)CC(C)N3C(C)=O)cc1Cl (centres undefined) -10.2%
COc1cc(/C=N/NC(=O)c2c(C)nc3ccc(Cl)cn23)cc(OC)c1OC 0.19%
COc1ccc(NC(=O)c2ccc(CN3CCc4ccccc4C3)cc2)cc1OC 4.51%
COc1ccc(C(=O)/C=C/c2ccc(O)cc2)c(O)c1CC=C(C)C 7.57%
COc1ccc(C(=O)/C=C/c2ccc(O)cc2)c(O)c1C/C=C(\C)CCC=C(C)C 1.5%
CCCOc1ccc(OCCN2CCCC(C)C2)cc1 (centres undefined) 20%
O=C(CSc1ncnc2sccc12)NCc1ccc2c(c1)OCO2 4.24%
Nc1cccc([N+](=O)[O-])c1 0.03%
O=[N+]([O-])c1cccc(S(=O)(=O)c2cccc([N+](=O)[O-])c2)c1 4.34%
